Results on 17 molecules are retold here after PubChem BioAssay.

The subject of assay [1] is Plasmodium falciparum Sir2 (PF13_0152, Sir2A). As to the kind of experiment: Plasmodium falciparum Sir2A binding compounds – biochemical, small-molecule microarray, 635 nm fluorescence, primary screen (AID 1098).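 Further: score merges spot fluorescence intensity with its signal-to-noise ratio.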 The conditions noted are these: fluorescence 635 nm, higher = more signal.
Assay [2] in a line: probe aDKK1 binding to arrayed compounds – biochemical, biotinylated probe, 635/667 nm fluorescence, primary screen (AID 1099).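 Further: score merges 667nm spot fluorescence with signal to noise across triplicate slides; reference of the scale not given here.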 The conditions noted are these: small-molecule microarray, higher = more signal.
A short description of assay [3]: probe aCHRDL2 binding to arrayed compounds – biochemical, biotinylated probe, 635/667 nm fluorescence, primary screen (AID 1100). The conditions noted are these: small-molecule microarray, higher = more signal.
A short description of assay [4]: change in splice reporter luminescence, either direction, cell-based, HEK293, spliceosome inhibition project, primary screen (AID 1101).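 Further: HEK293 cells carrying a splicing-competent luciferase reporter gene; test concentration not given here.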 The conditions noted are these: HEK293 splicing luciferase reporter, 24 h, higher = more signal, called active from +8 up or from −8 down.
Assay [5] addresses Fibroblast growth factor 10 (Homo sapiens) (UniProt O15520). Description: compounds binding fibroblast growth factor 10 – biochemical, small-molecule microarray, 635 nm fluorescence, primary screen (AID 1102). The conditions noted are these: FGF10 binding, fluorescence 635 nm, higher = more signal.
Assay [6] concerns glycogen synthase kinase-3 (GSK3A per assay name; protocol says GSK3B). Description: compounds binding glycogen synthase kinase-3 – biochemical, small-molecule microarray, 635 nm fluorescence, GSK3A, primary screen (AID 1103). Further: the record names both GSK3A and GSK3B. The conditions noted are these: fluorescence 635 nm, higher = more signal.
Assay [7] concerns the target Epidermal growth factor receptor (Homo sapiens) (UniProt P00533). As to the kind of experiment: compounds binding epidermal growth factor receptor – biochemical, small-molecule microarray, 635 nm fluorescence, primary screen (AID 1104).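 Further: score merges 667 nm emission intensity with spot signal to noise over triplicate slides.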 The conditions noted are these: EGFR binding, higher = more signal.
In assay [8] the target is Follistatin-related protein 3 (Homo sapiens) (UniProt O95633). As to the kind of experiment: compounds binding follistatin-related protein 3 – biochemical, small-molecule microarray, 635 nm fluorescence, primary screen (AID 1105).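 Further: score merges emission near 667 nm and signal to noise per printed spot across three slides.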 The conditions noted are these: FSTL3 binding, higher = more signal.
Chain of Follistatin-related protein 3 (Homo sapiens) (O95633 whole entry, looked up): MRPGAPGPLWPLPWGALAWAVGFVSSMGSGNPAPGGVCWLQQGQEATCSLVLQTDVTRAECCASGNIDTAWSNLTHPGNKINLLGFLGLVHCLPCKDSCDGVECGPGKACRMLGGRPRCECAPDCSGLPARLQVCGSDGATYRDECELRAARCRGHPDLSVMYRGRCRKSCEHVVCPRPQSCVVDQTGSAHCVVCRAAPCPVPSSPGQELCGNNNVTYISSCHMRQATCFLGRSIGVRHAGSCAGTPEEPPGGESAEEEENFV
Assay [9] deals with Dickkopf-related protein 1 (Homo sapiens) (UniProt O94907). Description: small molecules binding DKK1 protein – biochemical, small-molecule microarray, 635 nm fluorescence scan, primary screen (AID 1106).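 Further: score merges emission near 667 nm with signal to noise over three replicate slides.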 The conditions noted are these: higher = more signal.
Chain of Dickkopf-related protein 1 (Homo sapiens) (O94907 whole entry, looked up): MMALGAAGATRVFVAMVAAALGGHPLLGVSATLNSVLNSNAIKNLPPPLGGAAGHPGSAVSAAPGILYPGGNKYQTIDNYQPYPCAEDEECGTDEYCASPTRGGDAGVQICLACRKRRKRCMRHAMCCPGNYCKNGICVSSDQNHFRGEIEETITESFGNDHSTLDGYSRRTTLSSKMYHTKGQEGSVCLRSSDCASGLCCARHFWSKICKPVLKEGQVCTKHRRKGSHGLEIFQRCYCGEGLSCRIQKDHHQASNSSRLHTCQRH
The subject of assay [10] is Inhibin beta A chain (activin A). Description: small molecules binding activin A – biochemical, small-molecule microarray, 635 nm fluorescence scan, primary screen (AID 1107).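 Further: mouse activin A protein probed at 4.33 µg/mL on printed slides; score merges bound-protein fluorescence near 667 nm with spot signal-to-noise.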 The conditions noted are these: INHBA, higher = more signal.

Active and inactive are the calls of the source.

Chain of Fibroblast growth factor 10 (Homo sapiens) (O15520 whole entry, looked up): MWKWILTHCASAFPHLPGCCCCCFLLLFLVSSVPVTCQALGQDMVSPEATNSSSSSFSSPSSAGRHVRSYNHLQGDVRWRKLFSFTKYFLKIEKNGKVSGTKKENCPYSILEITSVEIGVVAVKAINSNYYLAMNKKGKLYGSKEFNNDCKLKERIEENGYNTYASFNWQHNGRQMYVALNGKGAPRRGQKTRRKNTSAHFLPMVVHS
Chain of Epidermal growth factor receptor (Homo sapiens) (P00533 whole entry, looked up): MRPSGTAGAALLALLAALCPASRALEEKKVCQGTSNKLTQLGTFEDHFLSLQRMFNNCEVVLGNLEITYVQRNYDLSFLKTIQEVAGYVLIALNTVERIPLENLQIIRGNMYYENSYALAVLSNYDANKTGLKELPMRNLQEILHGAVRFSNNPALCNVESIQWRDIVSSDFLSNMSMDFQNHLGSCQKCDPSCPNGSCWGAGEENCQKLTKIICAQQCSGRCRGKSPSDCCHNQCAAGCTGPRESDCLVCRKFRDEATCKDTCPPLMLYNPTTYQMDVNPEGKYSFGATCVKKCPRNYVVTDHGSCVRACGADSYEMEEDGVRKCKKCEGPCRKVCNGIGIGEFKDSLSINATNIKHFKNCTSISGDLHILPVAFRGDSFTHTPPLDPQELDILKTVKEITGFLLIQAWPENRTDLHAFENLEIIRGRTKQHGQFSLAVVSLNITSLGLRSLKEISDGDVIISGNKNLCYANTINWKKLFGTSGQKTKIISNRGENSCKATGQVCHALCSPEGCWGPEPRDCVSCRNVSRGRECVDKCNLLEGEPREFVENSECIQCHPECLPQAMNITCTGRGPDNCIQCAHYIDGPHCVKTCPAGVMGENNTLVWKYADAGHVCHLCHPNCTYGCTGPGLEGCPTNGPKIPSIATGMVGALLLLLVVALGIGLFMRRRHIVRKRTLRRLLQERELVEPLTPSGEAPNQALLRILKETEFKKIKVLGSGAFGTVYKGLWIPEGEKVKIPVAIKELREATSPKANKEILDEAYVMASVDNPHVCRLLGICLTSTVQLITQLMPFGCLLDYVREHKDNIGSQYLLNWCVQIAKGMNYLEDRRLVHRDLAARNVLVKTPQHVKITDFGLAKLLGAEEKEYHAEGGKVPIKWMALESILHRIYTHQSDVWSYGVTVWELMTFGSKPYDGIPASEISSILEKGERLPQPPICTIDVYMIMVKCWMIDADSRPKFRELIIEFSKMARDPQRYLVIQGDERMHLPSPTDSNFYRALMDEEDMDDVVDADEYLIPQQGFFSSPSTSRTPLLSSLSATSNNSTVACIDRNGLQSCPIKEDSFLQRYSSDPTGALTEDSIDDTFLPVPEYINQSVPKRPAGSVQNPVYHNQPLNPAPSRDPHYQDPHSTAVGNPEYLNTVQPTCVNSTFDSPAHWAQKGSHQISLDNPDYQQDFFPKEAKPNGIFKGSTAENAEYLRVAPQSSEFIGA

Take `COc1ccc([Si](C)(C)[C@H]2[C@H](CCn3cc([C@H](O)c4ccccc4)nn3)O[C@@]3(C(=O)N(C)c4ccccc43)[C@@H]2C)cc1`: the composite z-score in assay [1] was 1.17; in [2] it was -0.0149; in [3] it was 0.376; in assay [5], -0.133; in assay [6], -0.621; in assay [7], -0.55. In addition, the composite z-score was -0.165 in assay [8], -0.529 in assay [9] and 0.209 in [10]. In addition, the z-score in assay [4] is 1.11 (inactive).
Consider `C[N+](C)(C)CCCC[C@@H]1NC(=O)[C@H]2C[C@@H](C(=O)NCCCCCCNC(=O)CS)[C@@H](c3ccc(O)cc3)N2C1=O`, for which the composite z-score in [1] is -0.783; in assay [2], -0.0452; in [3] it was 0.782; in [5] it was -0.347; in assay [6] it was -1.09; in assay [7], -0.805. In addition, the composite z-score in assay [8] was -0.884; in assay [9], -0.628; in assay [10] it was 0.507. In addition, the z-score in assay [4] is -0.45 (inactive).
As to `C=CCN1Cc2ccccc2[C@@H]2OC(c3ccc(OCCCO)cc3)=N[C@]2(CCS(=O)(=O)c2ccccc2)C1=O`, the composite z-score in assay [1] stood at 1.53; in assay [2], 0.205; in assay [3], 0.825; in [5], 1.4; in [6] it was 1.32; in [7], 1.01. For the same molecule, the composite z-score in [8] amounted to 1.43; in assay [9], 1.41; in assay [10], 1.1. Further, the z-score in assay [4] is 0.211 (inactive).
As to `C=CC[C@@]1(C(=O)N2CCCCC2)N=C(c2ccc(OCCCO)cc2)O[C@@H]1c1ccccc1CN=[N+]=[N-]`, the composite z-score in assay [1] is 1.23; in [2] it was 0.952; in assay [3], 1.04; in [5], 0.666; in assay [6], -0.0684; in assay [7] it was 0.17. Moreover, the composite z-score in [8] is 1.15; in assay [9], -0.187; in assay [10], 0.711. Besides, the z-score in assay [4] was -0.431 (inactive).
As for `CCCCCCc1nc(-c2ccc(-c3ccc(Cl)c(Cl)c3)o2)c(C)c2c1[Si](C(C)C)(C(C)C)OC2`, the composite z-score in [1] was -0.0921; in assay [2], -0.233; in assay [3] it was -0.102; in assay [5], -0.57; in [6], -0.555; in [7] it was -0.648. Also, the figures for the composite z-score in assay [8], in assay [9] and in assay [10] were -0.374, -0.446 and 0.375, respectively. For the same molecule, in assay [4], the z-score is -1.62 (inactive).
Consider `C=C(CCCC)/C(=C/C[C@@H](OC(C)=O)c1cccc(OCCO)c1)c1cnc2ccccc2c1`, for which the composite z-score in [1] was 0.462; in assay [2], -0.14; in [3], 0.0854; in [5], 1; in assay [6] it was -0.518; in assay [7] it was 0.12. Further, the composite z-score worked out at 1.12 in [8], 0.312 in assay [9] and 1.58 in assay [10]. Further, the z-score in assay [4] is 1.17 (inactive).
For `COc1ccc(C(O)C2C=CC3C(=O)N(C)C(=O)C3N2N(c2ccccc2)c2ccccc2)c2ccccc12` (stereo not given), the composite z-score in [1] was 1.42; in [2], 0.464; in assay [3] it was 1.04; in [5], 0.784; in assay [6], -0.16; in assay [7], 0.23. The composite z-score in assay [8] was 1.19; in assay [9] it was 0.569; in [10] it was 1.13. Moreover, the z-score in assay [4] is 1.04 (inactive).
Turning to `O=C1O[C@@H](c2ccccc2)[C@@H](c2ccccc2)N2[C@@H](c3ccccc3OCCO)[C@]3(C(=O)Nc4ccc(C#CC5(O)CCCCCC5)cc43)[C@@H](C(=O)N3CCN(c4ncccn4)CC3)[C@H]12`, the composite z-score in assay [1] was 0.448; in [2], -0.125; in [3], 0.304; in [5], 0.878; in [6] it was 1.06; in assay [7], 0.301. Moreover, the values for the composite z-score in [8], in [9] and in [10] were 0.463, 0.439 and -0.431, respectively. Further, the z-score in assay [4] was -0.562 (inactive).
`COc1ccc([C@H]2OC[C@@H]3CCC(=O)N32)cc1`: the composite z-score in assay [1] was 0.178; in assay [2] it was -0.235; in assay [3], -0.374; in assay [5], 0.66; in assay [6] it was 1.17; in [7], 0.339. Besides, the composite z-score worked out at 0.954 in [8], 0.294 in assay [9] and 0.0892 in assay [10]. The z-score in assay [4] is -0.00375 (inactive).
Consider `O=C1NC(=O)C2C1C=CC(C(O)c1ccc(-c3ccccc3)s1)N2Nc1ccc(Cl)cc1Cl` (stereo not given), for which the composite z-score in assay [1] was 1.02; in [2], -0.214; in assay [3], 0.956; in assay [5], 0.227; in assay [6] it was 0.508; in assay [7] it was 0.112. In addition, the composite z-score in assay [8] is 0.992; in assay [9], -0.729; in assay [10], 0.959. Further, the z-score in assay [4] was 0.624 (inactive).
As for `NCCCCCNC(=O)[C@H]1C[C@H]2C(=O)N3CCC[C@H]3C(=O)N2[C@H]1c1ccc(O)cc1`, the composite z-score in assay [1] was determined as 0.94; in [2], 1.63; in assay [3] it was 0.684; in [5], 1.01; in assay [6] it was 1.28; in assay [7] it was 0.781. Besides, the composite z-score in assay [8] was 1.34; in [9], 1.24; in assay [10], 1.12. For the same molecule, in assay [4], the z-score is -0.391 (inactive).
In the case of `CCCCCN1CC=CC23O[C@@H]4C=CCOC(=O)[C@@H]4[C@H]2C(=O)N(C(C)CO)[C@@H]3C1=O` (stereo not given in full), the composite z-score is 1.4 in assay [1]; -0.162 in [2]; 0.381 in assay [3]; -0.571 in assay [5]; -0.831 in assay [6]; -1.44 in [7]. The composite z-score in assay [8] is -1.25; in assay [9] it was -0.693; in [10] it was -0.469. In addition, in assay [4], the z-score is 1.03 (inactive).
As to `CCCCCCCCCCC(O)C1C=CC2C(=O)NC(=O)C2N1Nc1ccc(Cl)cc1Cl` (stereo not given), the composite z-score is -0.856 in [1]; -0.214 in assay [2]; 0.935 in [3]; -0.127 in [5]; -0.535 in assay [6]; -0.724 in assay [7]. The figures for the composite z-score in assay [8], in assay [9] and in assay [10] were -0.88, -1.04 and 1.14, respectively. For the same molecule, the z-score in assay [4] was -0.723 (inactive).
With `O=C(O)[C@H](Cc1ccccc1)n1cc(-c2ccccc2)nn1`, the composite z-score in assay [1] was 0.0064; in assay [2], -0.284; in [3], -0.367; in assay [5] it was 0.467; in assay [6] it was 0.569; in [7] it was 0.293. Also, the composite z-score in [8] came out at 0.179; in assay [9], 0.31; in assay [10], 0.267. In addition, the z-score in assay [4] is -0.544 (inactive).
Take `CC(=CC1CCCCC1)[C@@H](NC(=O)c1cccnc1)c1ccc(-c2ccccc2)cc1`: the composite z-score was -0.178 in [1]; -0.0066 in [2]; 0.849 in assay [3]; -0.599 in assay [5]; -1.11 in assay [6]; -0.419 in assay [7]. Besides, the composite z-score in [8] was -0.195; in assay [9], -0.44; in [10], 0.679. Further, in assay [4], the z-score was 0.772 (inactive).
In the case of `O=C1C2C=CC(C(O)c3ccc(-c4ccccc4)s3)N(Nc3ccccc3)C2C(=O)N1c1ccccc1` (stereo not given), the composite z-score in assay [1] was 1.5; in assay [2], 0.753; in [3] it was 0.953; in [5], 0.722; in assay [6], 0.808; in assay [7], -0.0664. Further, the composite z-score was 1.03 in [8], -0.632 in assay [9] and 0.845 in assay [10]. The z-score in [4] is 1.1 (inactive).
Turning to `CC(C)(C)OC(=O)CC[C@@]1(C(=O)N2CCCCC2)N=C(c2ccc(OCCCO)cc2)O[C@@H]1c1ccccc1`, the composite z-score in assay [1] stood at 1.74; in assay [2], 0.555; in [3] it was 0.452; in [5], 1.46; in assay [6], 1.3; in [7], 0.197. Further, the composite z-score in [8] was 0.858; in [9] it was -0.219; in assay [10] it was 0.6. For the same molecule, in assay [4], the z-score was 0.0826 (inactive).
